About 8,600 (12%) of roughly 69,000 compounds showed an effect of 50% or more. The sample as a whole holds a higher share of strong results than the screen did.

In this test the test system is Plasmodium berghei. Nature of the test: Screen against P. berghei liver stage (PbLuc), transformed with Luciferase, at 10uM. It counts as functional, HepG2. The note with it: tested at 10 uM.
For `COc1c(C2CCCN2C(=O)c2cc(C)on2)c(C)nn1C` (stereo not drawn), the INHIBITION was 14.1%. Turning to `O=C(c1sccc1-n1cnnn1)N1CCC2(CCCCC2)CC1`, the INHIBITION was 28.1%. With `Cc1cc(-c2cnc(NCc3ccc4c(c3)OCO4)nc2C(C)C)on1`, the INHIBITION stood at 90.5%. In the case of `CN(C)S(=O)(=O)NC1CC(=O)N(c2ccccc2Cl)C1` (stereo not drawn), the INHIBITION amounted to 25.8%. To `OCC1CCC2(CC1)CN(Cc1ccccn1)Cc1ccccc1O2` (stereo not drawn) belongs 21%; to `Cc1ccsc1CN(Cc1ccccn1)CC(C)C`, -21.5%. To `Cc1nc(CN2CCC3(CC2)NC(=O)CC3c2ccncc2)cs1` (stereo not drawn) belongs 45.7%; to `Cc1ccc(OCCSC2=NCCN2)cc1`, 32.5%; to `c1cc(CNCc2ccnc(N3CCCC3)c2)c2c(c1)OCCCO2`, 98.3%. On to `O=C(NS(=O)(=O)c1ccc(Cl)cc1F)c1cccc2c1OCCO2`, for which the INHIBITION came out at 50%. Next, `COCCNC(=O)[C@H]1C[C@@H]2CCN(c3ccncn3)C[C@H]2O1`: 7.53%.

Turning to `O=C(c1cnc2c(cnn2C2CCCC2)c1)N1CCCSCC1`, the INHIBITION was 36.1%. Next, `Cc1nn(C)c(Cl)c1C1CCCN1C(=O)c1ccc(C(N)=O)cn1` (stereo not drawn): 84.3%.

`COc1ccc(NCc2nc(=O)n(CCC(C)C)[nH]2)cc1`: the INHIBITION came out at -27.6%. Regarding `Cc1ccc(C)c(OCCC(=O)N2CCCN(CC(N)=O)CC2)c1`, the INHIBITION is recorded as -79.3%. `CCN1CCOC(CNCc2c(Cl)nc3ccccn23)C1` (stereo not drawn): the INHIBITION stood at -13.6%. Next, `O=C(c1c[nH]c(=O)[nH]c1=O)N1CCCC(c2nccn2CC2CCC2)C1` (stereo not drawn): 22%; `COCc1ccccc1CNC(=O)CNc1ccccc1C(C)=O`: -1.79%.

Regarding `O=C(NCCN1CCCCC1)C(c1ccccc1)N1CCCC1` (stereo not drawn), the INHIBITION is on record as -22.1%. Consider `COCCCNC(=O)CN(C)C1CCCN(c2cccnn2)C1` (stereo not drawn), for which the INHIBITION is reported as -14.7%.

Consider `Cc1ccc2nnc(C(=O)NCC3CCCC3)nc2c1`, for which the INHIBITION is on record as -4.01%. Regarding `O=C(c1cccs1)N1CCCC2(COCCN(c3cccnc3)C2)C1` (stereo not drawn), the INHIBITION came to 67.2%. On to `OC[C@@H]1CCCN1Cc1cn(C2CCN(C3CCCC3)CC2)nn1`, for which the INHIBITION was 54.4%. Next, `Cc1n[nH]c2c1C(c1ccsc1)SCC(=O)N2` (stereo not drawn): 19.7%. To `CN(C1CCN(c2ccccn2)CC1)S(=O)(=O)c1cccs1` belongs 33%; to `CN(C)CCN1CCCC12CCN(C(=O)c1ccco1)CC2`, -20.8%. To `CN(C)CCCNc1ncnc2cccc(F)c12` belongs 41.8%.

Turning to `COCCN1C[C@@H]2COC[C@@H](CC(=O)NCc3cccnc3)[C@@H]2C1`, the INHIBITION is 47.4%.

Turning to `CCN(C)C(=O)c1cccc(S(=O)(=O)NCCc2nc(C)cc(=O)[nH]2)c1`, the INHIBITION is given as 45.2%. Regarding `CN(C)C(=O)N1CC2(CCN(S(=O)(=O)C3CC3)CC2)c2ccccc21`, the INHIBITION was 38.2%. To `Cc1cc(C(F)(F)F)nc(CNc2nc(C)nc3c2cnn3C)n1` belongs 19.4%; to `Cc1nc(-c2ccc(CNS(=O)(=O)N(C)C)cc2)ccc1C(N)=O`, -4.87%. In the case of `Cc1ccc(C2CN(C(=O)c3ccn(C)c(=O)c3)CCO2)nc1` (stereo not drawn), the INHIBITION was 44.8%. For `COc1ccnc(CN2CCCC(CCc3ccc(F)cc3)C2)c1OC` (stereo not drawn), the INHIBITION turned out to be 94.8%.

Consider `CC(c1cccnc1)N(C)Cc1ccccn1` (stereo not drawn), for which the INHIBITION stood at 70.4%. To `Cc1cccc(CN2C[C@@H]3CN(C(=O)c4ccnnc4)C[C@@H]3C2=O)c1` belongs 4.61%; to `O=S(=O)(N1CCOCC1)N1CCCCC1CCn1cccn1` (stereo not drawn), -84.5%; to `CC1c2ncc(Cn3cccn3)n2CCN1S(=O)(=O)C1CC1` (stereo not drawn), 30.3%.

As to `CN(CCc1cnn(C)c1)C(=O)Cn1c(=O)[nH]c2ccccc21`, the INHIBITION is reported as 27%. As for `CCC(O)(CNCc1ncc[nH]1)c1ccc(Br)cc1` (stereo not drawn), the INHIBITION is reported as 15.5%.

Consider `CN1CCN(C(=O)NC2CCCC2)Cc2cccnc21`, for which the INHIBITION was determined as -29.3%. For `CNC(=O)Cc1ccc(NC(=O)NCc2nc(C)sc2C)cc1`, the INHIBITION worked out at 52.2%.

In the case of `O=C(Nc1nnc(C(F)F)s1)NC(CCO)c1cccs1` (stereo not drawn), the INHIBITION is recorded as 13.8%. To `CCN(CC)S(=O)(=O)NCc1ccc(-c2ccc(C(N)=O)c(C)n2)cc1` belongs -5.8%; to `CC(NCCn1cccn1)c1cc(F)ccc1F` (stereo not drawn), 53.8%. Next, `CC(C(=O)Nc1nccs1)N(C)Cc1cccc(C#N)c1` (stereo not drawn): 22.6%. Take `CN(C)CCN1CCOCC2(CCCN(C(=O)c3ccccn3)C2)C1` (stereo not drawn): the INHIBITION was 54.7%.

Regarding `Cc1cccc(CN2CCc3[nH]nc(C(=O)N(C)C)c3C2)n1`, the INHIBITION is -45.5%.

`CCC(C)(NCC(=O)Nc1ccccc1)c1nc(C)cs1` (stereo not drawn): the INHIBITION is 9.3%. Regarding `O=C(c1cnccn1)N1CCC2(CC1)C(=O)NCC2c1ccccc1` (stereo not drawn), the INHIBITION is reported as 49.7%. To `CC1=C(C(=O)NCCc2n[nH]c3c2CCCC3)C(C)NC(=O)N1` (stereo not drawn) belongs -22.3%. As to `O=C(CCc1cccs1)Nc1ccnn1C1CCS(=O)(=O)C1` (stereo not drawn), the INHIBITION is on record as 22.6%. On to `CC(C)(N)c1cn(C2CCN(C3CCSCC3)CC2)nn1`, for which the INHIBITION turned out to be -7.77%.
